# From PubChem BioAssay AID624396 (The Scripps Research Institute Molecular Screening Center, 2012)
# Calls of active or inactive are those of the source.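 The calls were made as follows: active = over 15% of cells apoptotic at 25 µM, or half-maximal dose of 10 µM or lower; inactive = the rest.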
# Tested on: BCL2 1863
# Assay: pro-apoptotic nuclear morphology in cancer cells – imaging, DAPI staining, cell line panel, probe, mechanism study for MCL1-BIM inhibitor project, late-stage follow-up (AID 624396)
# Settings: at 25 µM, active compounds read high
structure (smiles),measurement,value
CCN1CCN(C(c2ccc(C(F)(F)F)cc2)c2ccc3cccnc3c2O)CC1 (stereo unspecified),apoptosis,21% (active)
